# In PubChem BioAssay AID504371 (National Center for Advancing Translational Sciences (NCATS), 2011):
# Inconclusive results are not listed. Active and inactive are the calls of the source. Calls come from the whole dose curve; as a rule, active = well fitted curve in the direction sought with a large enough effect; inconclusive = small, poorly fitted or top-dose-only effect, or another doubt; inactive = no such curve, though single readings can be large or run the other way.
# Assay: qHTS Assay for Compounds Blocking the Interaction Between CBF-beta and RUNX1 for the Treatment of Acute Myeloid Leukemia: ME-1 cellular proliferation, SAR for Probe
# Conditions: ME-1 cell proliferation, ATP luminescence, 48 h
# From the text: NIH Chemical Genomics Center [NCGC] NIH Molecular Libraries Probe Production centers Network [MLPCN] MLPCN Grant: X01MH083259-01 Assay Submitter (PI): Paul Liu NCGC Assay Overview: Core Binding Factor (CBF) abnormalities are associated with 20-25% of all acute myeloid leukemias (AML), of which 5-10% are further sub classified as acute myelomonocytic leukemia with eosinophilia, also known as M4Eo in the FAB classification scheme. This subtype of leukemia is usually associated with chromosome 16 inversion (p13:q22). Chromosome 16 inversion results in formation of the fusion oncogene CBFB-MYH11, which encodes the fusion protein CBF-beta-SMMHC. […] It has been hypothesized that the interference of CBF-beta and RUNX1 binding could have therapeutic implications for patients with CBF mediated leukemias. We developed a CBF-beta and RUNX1 binding assay in AlphaScreenTM format and optimized it for high throughput screening to search for inhibitors. The goal of this project is to screen MLPCN's compound collection (MLSMR) for identifying the inhibitors of the interaction between CBF-beta and RUNX1 proteins as research probes. If these probes work well in the animal models, the ultimate goal of this project is to development a new drug treatment for this disease. The present assay assesses compounds ability to slow cellular proliferation in a CBFb dependent cell line, ME-1.
# NCGC Assay protocol: 2uL/well media was dispensed per well into 1536-well white solid-bottom plates using Multidrop Combi dispenser. Subsequently, 23 nL/well compound solutions or DMSO controls were dispensed to the assay plates via a pintool workstation. […] The plates were incubated at 37 °C with 5% CO2 and 95% humidity for 48 hours, and then ATP content was measured following the addition of 4uL/well of ATPlite reagent and a 20 min incubation on a ViewLux plate reader.
row,Structure (SMILES),Potency
1,CCN(CC)CCN1C(=O)CN=C(c2ccccn2)c2cc(Cl)ccc21,109 µM (active)
2,CCN(CC)CCN1C(=O)CN=C(c2ccc[nH]2)c2cc(Cl)ccc21,137 µM (active)
3,CN1C(=O)CN=C(c2ccc[nH]2)c2cc(Cl)ccc21 (tested in a mixture with another compound),27.4 µM (active)
